Screens (PubChem)
Pf Dd2 inh = qHTS Primary assay for Inhibitors of Plasmodium falciparum Dd2 growth in vitro. AID 1347417, 2020. Potency, µM (highest dose often 28.9 µM), for inactives: at the top dose activity, negative = inhibition, most hits filed as inhibitors. P. falciparum Dd2 growth, SYBR Green, 72 h. 120,000 tested, 4.3% active; active means well fitted inhibition curve with a large enough effect;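 further: plate controls were DMSO vehicle for no effect and reference drug for full effect; nearly all actives have a fitted effect of over 65% in size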
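Readout: SYBR Green fluorescence, 485 nm excitation, 535 nm emission, after ~16 h lysis at 37C. Before that, Dd2-infected red cells (2.5% hematocrit) grew 72 h with compound, 29 uM top final concentration.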
An asterisk follows results filed as active; i = inactive; [ ] = dose if it differs, or a comment. The sample as a whole holds a higher share of hits than the screen did. Potency means the concentration at half of the fitted maximal effect.

SMILES	Pf Dd2 inh
CC(=O)N1Cc2ccccc2CC2(CCN(CC3CCNC3)CC2)C1 (stereo unspecified)	13%
CCCCNc1ncc(C(=O)O)c(C)n1	7%
COc1ccc(C(=O)N2CCn3c(nnc3[C@@H]3C[C@@H](O)CN3C(C)C)C2)c(OC)c1	-17%
COCCN1C(=O)[C@H]2CN(Cc3cccc(C#N)c3)C[C@H]2C1=O	-6%
CCc1noc(C)c1C(=O)N1C[C@@H](C(=O)O)C[C@@H](C(=O)N2CCCC2)C1	4%
O=C(c1ccccc1)N1CCCN(c2cc(-c3ccc(Cl)cc3)[nH]n2)CC1	0%
COc1cncc(Nc2cnc3ccc(-c4cccc(CO)c4)nn23)c1	13µM*
CN(c1ccccc1)c1ccc2nnc(-c3cc(C(=O)NC4CCOCC4)ccn3)n2n1	-22%[44.1 µM]
CC(C)c1ccc(S(=O)(=O)c2nnn3c2nc(N2CCCC2)c2sccc23)cc1	0%
O=C1CC(c2ccccc2)N(Cc2ccc3c(c2)CCO3)CCCCCCN1 (stereo unspecified)	13µM*
COc1ccc(OC)c(NC(=O)c2cnc(N3CCCC3)nc2C)c1	26%
CCN1CCC(N(Cc2ccc3c(c2)OCO3)C(=O)Nc2ccccc2OC)CC1	-24%
COc1ccc(CNC(=O)N2CCC(c3noc(-c4cnccn4)n3)C2)cc1 (stereo unspecified)	i[5.79 µM]
Clc1ccc(-c2nnc([C@H]3CCN(Cc4c[nH]c5ccccc45)C3)o2)cc1	-24%[44.1 µM]
Cc1cc(CNC(=O)[C@@H]2CCC[C@@H](NC3CCC3)CN(C)C(=O)C2)no1	-5%[44.1 µM]
Cc1ccc(OC2(C(=O)O)CCN(Cc3ccc(CO)o3)CC2)cc1	1%
CCOc1cc(=O)n2c(c1C(=O)Nc1cccc(SC)c1)CCCC2	6%
COc1ccc(CC(=O)N2CC(=O)N(c3ccc(Cl)cc3)CC2C)cc1 (stereo unspecified)	8%
COc1ccc(NC(=O)N2CCCC(Cc3nncn3C)C2)cc1 (stereo unspecified)	8%
CCn1cc(CN2CCCN(S(=O)(=O)c3ccccc3)CCC(=O)NCC2)c(C)n1	-18%
C/C=C/CC(=O)N1CCC2(CCN(Cc3cccc(F)c3)CC2)C(CO)C1 (stereo unspecified)	-20%
COc1ccc([N+](=O)[O-])c(N2CC3CCC(C2)N3CC(F)(F)F)n1	-1%
O=C(Nc1ccc2c(c1)OCCO2)N1CCC(Cc2nc(-c3cccnc3)n[nH]2)C1 (stereo unspecified)	3.5µM*
COc1ccc(-c2nc(Cn3c(-c4ccc(F)cc4)nc(C)c(CCO)c3=O)c(C)o2)cc1	-13%
N#Cc1cccc(CN2Cc3[nH]cnc3C[C@H]2c2nc(-c3cccc([N+](=O)[O-])c3)no2)c1	13µM*
SMILES	Pf Dd2 inh
Cc1ccc(C(=O)N2CCCN(S(C)(=O)=O)C(c3ccccc3)CC(=O)NCC2)cn1 (stereo unspecified)	-9%
CC(=O)Nc1ccc(NC(=O)Cn2cccc2-c2nc(-c3ccc(F)cc3)no2)cc1	-18%
O=C1Cc2c(-c3ccsc3)n[nH]c2CN1CC1CC1	-27%[44.1 µM]
O=C(Nc1ccc(Oc2ccccc2)cc1)N[C@H]1CO[C@H]2[C@@H]1OC[C@@H]2n1nnnc1Oc1ccc(-n2cncn2)cc1	i
CCCNC(=O)N1CCC(c2noc(COc3ccc(F)cc3)n2)C1 (stereo unspecified)	-29%
Cc1ccsc1CN1CCCCCCNC(=O)CC1c1ccccc1 (stereo unspecified)	13µM*
COc1ccc(-c2nc3c(c(=O)[nH]2)CCN(C(=O)CSc2ccccc2)C3)cc1	4.5µM*
CC1CN(C(=O)N2CCC(C(=O)NCCC3=CCCCC3)CC2)c2cc(Cl)ccc2O1 (stereo unspecified)	212%[5.79 µM]
COc1cccc(C(=O)Nc2ccc(NC(=O)c3ccc(C(C)(C)C)cc3)cc2)c1	i
COc1ccccc1CN1CCC2(CC1)Cc1ccccc1CNC2=O	-42%
Cc1ccc(S(=O)(=O)c2nnn3c2nc(NCc2ccccc2)c2sccc23)cc1	i
Cc1ccc(-c2noc([C@@H]3C[C@@H](O)CN3Cc3ccc(C(=O)O)cc3)n2)cc1F	i
Cc1cccc(Oc2coc3cc(OCC(=O)NC4CCCCC4)ccc3c2=O)c1	10µM*
CC(C)Cc1nc2ccc(NC(=O)C[C@H]3NC(=O)c4ccccc4NC3=O)cc2[nH]1	-11%
CCN1C(=O)c2ccccc2Sc2ccc(NC(=O)c3cccc(C)c3)cc21	i
O=C(CCc1nc2ccccc2s1)N[C@H](c1ccccn1)C1CC(O)C1 (stereo partly specified)	0%
O=C(c1ccco1)N1CCC(c2n[nH]c(=O)n2Cc2ccc(F)cc2)CC1	-19%
CN(C)c1ccc(CN2CC(Oc3ccc4c(c3)OCO4)C2)cc1	1%
CCN(C(=O)Cn1cccc1-c1nc(-c2ccc(OC)c(F)c2)no1)c1ccccc1	i
COc1ccc(CCNC(=O)c2c(Nc3ccccc3C)sc(C(=O)c3ccccc3)c2N)cc1OC	i
COc1ccc(C(=O)NC2CCN(C(=O)N3CC4CC(C3)[C@H]3CCCC(=O)N3C4)CC2)c(OC)c1 (stereo partly specified)	-27%
COc1ccc(-c2cc(C(=O)N3CCOCC3)c3c(C4CCCN4)nn(C)c3n2)cc1 (stereo unspecified)	-26%
O=C(NCCN1CCN(c2ccccc2F)CC1)C1COc2ccccc2C1 (stereo unspecified)	3%
COc1ccccc1CC(=O)N1CCCc2ncc(C(=O)Nc3ccc(OC)c(OC)c3)cc21	-34%
Cc1cccc(NC(=O)C2CCCN(S(=O)(=O)c3cccc4nonc34)C2)c1 (stereo unspecified)	42%
SMILES	Pf Dd2 inh
Cc1ccc(-c2noc([C@@H]3CCCN3C(=O)Cc3ccccc3)n2)cc1	i
COc1cccc(NC(=O)c2c(C)nn(-c3cccc(C)c3)c2-n2cccc2)c1	-20%
COCCN(C)C[C@@H]1CN(C(=O)c2cnn(-c3ccccc3)c2)C[C@@H]1CO	12%
O=C(NCC1CCOCC1)c1cnccn1	39%
COc1ccc(N2CCN(C(=O)c3noc4c3CCCCC4)CC2)cc1	49%
CCOC(=O)c1c(C)[nH]c(C)c1S(=O)(=O)N1CCC(C(=O)N2CCN(c3cc(C)ccc3C)CC2)CC1	68%
O=C(C1CCCC1)N1CCC(C(=O)O)(c2ccccc2)CC1	-2%
COCCn1c(=O)n([C@H]2CCCN(C(=O)c3cc(C)nn3C)C2)c2ncccc21	-8%
Fc1ccc2c(c1)nc1n2[C@@H](CNCc2cnc3ccccc3c2)COC1	i
O=C(CC1CCOCC1)Nc1ccccc1	35%
CN1[C@@H](CCC(=O)N2CCc3ccccc32)CNC(=O)[C@@H]2[C@H]1CCN2Cc1ccc(S(C)(=O)=O)cc1	-17%
CCOc1ccccc1C1NC(=O)N(CC(=O)Nc2ccc(C)cc2)C2=C1C(=O)OC2 (stereo unspecified)	-14%
Cc1ccccc1C(=O)N(C)Cc1cccc(C(F)(F)F)c1	14µM*
O=C(Cc1ccsc1)Nc1ccc2c(N3CCCC3)ncnc2c1	5µM*
COc1cc2cc(CNc3ccccc3)c(=O)n(CC(=O)Nc3cc(C)cc(C)c3)c2cc1OC	11µM*
CN1CCC(N2CCN(S(=O)(=O)c3ccc(F)cc3)CC2)C1=O (stereo unspecified)	28%
CC(C)c1noc(-c2cn(C3CCN(C(=O)c4nccc5ccccc45)C3)nn2)n1 (stereo unspecified)	20%
CN(c1cc(=O)c2ccnc(-c3ccc([S+](C)(=O)[O-])cc3)c2o1)C1CCOCC1	i
CCN(CC)C(=O)c1sc2c(c1C)c(=O)n(-c1ccccc1)c(=O)n2Cc1cc(=O)n2ccccc2n1	16%
CCCCc1cn(C[C@H]2CC3CCN2C[C@@H]3C(=O)NCc2ccc3c(c2)OCO3)nn1 (stereo partly specified)	i
Cc1noc(C)c1CC(=O)N(C)C1CCc2nn(CC3CC3)c(=O)n2CC1 (stereo unspecified)	23%
CCOC(=O)c1ccc2ncc(C(=O)OCC)c(NCCc3ccc(OC)c(OC)c3)c2c1	8.9µM*
